Source: PubChem BioAssay AID1159580 (chemical genetic matrix, 2015)
The whole screen tested about 5,500 compounds, of which about 2,000 (36%) were called active. Roughly 18% stayed inconclusive and do not appear here. Cut-off read from the data, not from the text of the source: active = normalized growth mostly below about 0.91 (no sharp cut-off); inconclusive = no clear call, values can overlap the other calls; inactive = mostly above about 0.92. The list shows a part of the results.

Assay: chemical genetic growth profiling, strain panel (AID 1159580);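 note: tested at 20 µM; growth read once vehicle control cultures reached saturation at 30 °C; 1 = growth at the plate median or of vehicle wells; lower values mean less growth of the strain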
Settings: S. cerevisiae deletion strains, growth OD

Measured: normalized growth

CN1CC(=O)N2[C@H](c3ccc4c(c3)OCO4)c3[nH]c4ccccc4c3C[C@@H]2C1=O
inactive: locus YHR030C, strain SLT2, hits give low values 0.966 | locus YHR079C, strain IRE1, hits give low values 0.947 | locus YJL095W, strain BCK1, hits give low values 0.964 | locus YJR066W, strain TOR1, hits give low values 0.913 | locus YLR113W, strain HOG1, hits give low values 0.968 | locus YNL183C, strain NPR1, hits give low values 0.918 | locus YOR231W, strain MKK1, hits give low values 0.975 | locus YPL256C, strain CLN2, hits give low values 0.946

O=C(O)c1ccc2c(c1)OCO2
inactive: locus YAL021C, strain ccr4, hits give low values 1.01 | locus YAL026C, strain drs2, hits give low values 0.983 | locus YAL030W, strain snc1, hits give low values 1.01 | locus YBL061C, strain skt5, hits give low values 1 | locus YBR009C, strain hhf1, hits give low values 0.997 | locus YBR023C, strain chs3, hits give low values 1.01 | locus YBR171W, strain sec66, hits give low values 0.992 | locus YBR231C, strain swc5, hits give low values 1.01 | locus YBR279W, strain paf1, hits give low values 1.01 | locus YCL011C, strain gbp2, hits give low values 0.979 | locus YCL016C, strain dcc1, hits give low values 1.01 | locus YCL061C, strain MRC1, hits give low values 0.984 | locus YCL069W, strain vba3, hits give low values 0.984 | locus YCR088W, strain abp1, hits give low values 0.984 | locus YDL005C, strain med2, hits give low values 1.01 | locus YDL040C, strain nat1, hits give low values 1.01 | locus YDR001C, strain nth1, hits give low values 0.982 | locus YDR069C, strain doa4, hits give low values 1.02 | locus YDR137W, strain rgp1, hits give low values 1.01 | locus YDR159W, strain sac3, hits give low values 0.98 | locus YDR195W, strain ref2 1.02 | locus YDR297W, strain sur2, hits give low values 1.01 | locus YDR334W, strain swr1, hits give low values 0.994 | locus YDR335W, strain msn5, hits give low values 1.01 | locus YDR392W, strain spt3, hits give low values 0.979 | locus YEL003W, strain gim4, hits give low values 0.98 | locus YEL037C, strain rad23, hits give low values 0.987 | locus YEL061C, strain CIN8 (second series), hits give low values 0.988 | locus YER015W, strain faa2, hits give low values 0.997 | locus YER016W, strain bim1, hits give low values 1.01 | locus YER111C, strain swi4, hits give low values 0.978 | locus YER155C, strain BEM2 (second series), hits give low values 0.992 | locus YFR010W, strain ubp6, hits give low values 0.994 | locus YGL167C, strain pmr1, hits give low values 1.02 | locus YGL173C, strain kem1, hits give low values 1.01 | locus YGL227W, strain vid30, hits give low values 0.973 | locus YGL240W, strain doc1, hits give low values 0.998 | locus YGL253W, strain hxk2, hits give low values 1.01 | locus YHR013C, strain ard1, hits give low values 1.05 | locus YHR027C, strain rpn1, hits give low values 1.03 | locus YHR142W, strain chs7, hits give low values 1 | locus YJL092W, strain hpr5, hits give low values 0.985 | locus YJL095W, strain BCK1 (second series), hits give low values 1.02 | locus YJL115W, strain asf1, hits give low values 0.994 | locus YJL129C, strain trk1, hits give low values 0.998 | locus YJL154C, strain vps35, hits give low values 0.989 | locus YJL164C, strain tpk1, hits give low values 1 | locus YJL166W, strain qcr8, hits give low values 1.02 | locus YJL187C, strain SWE1, hits give low values 1.02 | locus YKL160W, strain elf1, hits give low values 1 | locus YKR026C, strain gcn3, hits give low values 0.983 | locus YKR091W, strain srl3, hits give low values 1.01 | locus YLL001W, strain dnm1, hits give low values 1.01 | locus YLL026W, hits give low values 1.01 | locus YLL041C, strain sdh2, hits give low values 1 | locus YLR027C, strain aat2, hits give low values 1 | locus YLR221C, strain rsa3, hits give low values 0.999 | locus YLR258W, strain gsy2, hits give low values 1 | locus YLR262C, strain YPT6 (second series), hits give low values 1.01 | locus YLR320W, strain mms22, hits give low values 1.03 | locus YLR342W, strain FKS1, hits give low values 1.05 | locus YLR357W, strain rsc2, hits give low values 1.09 | locus YLR370C, strain arc18, hits give low values 1.01 | locus YLR384C, strain iki3, hits give low values 1.01 | locus YML120C, strain ndi1, hits give low values 1.01 | locus YMR058W, strain fet3, hits give low values 0.997 | locus YMR125W, strain sto1, hits give low values 1.07 | locus YMR129W, hits give low values 1 | locus YMR205C, strain PFK2, hits give low values 1.01 | locus YMR231W, strain pep5, hits give low values 1.01 | locus YNL071W, strain lat1, hits give low values 1.01 | locus YNL209W, strain ssb2, hits give low values 1.01 | locus YNL248C, strain rpa49, hits give low values 1.02 | locus YNL322C, strain KRE1 (second series), hits give low values 0.991 | locus YNR049C, strain mso1, hits give low values 1.01 | locus YOR001W, strain rrp6, hits give low values 0.994 | locus YOR070C, strain gyp1, hits give low values 0.999 | locus YOR080W, strain dia2, hits give low values 1.01 | locus YOR083W, strain WHI5, hits give low values 1 | locus YOR106W, strain vam3, hits give low values 1 | locus YOR265W, strain rbl2, hits give low values 1 | locus YOR270C, strain vph1, hits give low values 1.05 | locus YOR290C, strain snf2, hits give low values 0.967 | locus YPL051W, strain arl3, hits give low values 1.01 | locus YPL078C, strain atp4, hits give low values 0.995 | locus YPL106C, strain sse1, hits give low values 1 | locus YPL240C, strain hsp82, hits give low values 1.01
